Among the data in PubChem BioAssay AID1117283 (Broad Institute, 2014) are outcome values, retold here.

Measured potencies and affinities stand elsewhere. Active and inactive are the calls of the source.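 Rule for the calls: active = fluorescent signal decreased by at least 40%; inconclusive = no clear call, values can overlap the other calls; inactive = the rest, including activity opposite to the expected direction.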

The assay is described as follows: fibronectin fibrillogenesis inhibitors in fibroblasts, dose response, AH1F cells, Alexa488-fibronectin fluorescence, cherry-pick, set 2 (AID 1117283).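 Note: AH1F fibroblasts given Alexa488-labelled fibronectin at 24 nM final.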 The note with it: Alexa488-fibronectin deposition fluorescence, overnight; series mostly up to 35 µM.

As for `Cn1cnc(S(=O)(=O)N2CCN(c3ccccc3)CC2)c1`, the compound was classed as inactive.

Take `C=CCC[C@H](Cc1ccc(F)cc1)C(=O)OC[C@H](Cc1c[nH]c2ccccc12)NC(=O)[C@@H](CC=C)CC(=O)N[C@@H](CO)Cc1ccccc1`: the outcome was inactive. Then `CO[C@H]1CN(C)C(=O)c2cc(NC(=O)Nc3cc(Cl)cc(Cl)c3)ccc2OC[C@@H](C)NC[C@@H]1C`, with “inactive”; and `O=C(Nc1nc(-c2ccncc2)cs1)C1COc2ccccc2O1` (configuration not stated), with “inactive”; and `CC(C)Cc1nnc(NC(=O)CSc2nc(N)cc(=O)[nH]2)s1`, with “inactive”. Then `C[C@H](CO)N1C[C@H](C)[C@@H](CN(C)Cc2ccc(-c3ccccc3)cc2)Oc2ccc(NC(=O)C3CCCCC3)cc2C1=O`, with “inactive”; and `Cc1cccc(NC(=O)Nc2ccc(S(=O)(=O)Nc3onc(C)c3C)cc2)c1`, with “inactive”; and `Cc1ccc(S(=O)(=O)N2CC[C@@H]3[C@H]2c2cc(-c4cccc(C(=O)N(C)C)c4)ccc2N[C@@H]3CO)cc1`, with “inactive”. On to `N#Cc1ccc(-c2ccc3c(c2)[C@@H]2[C@@H](CCN2S(=O)(=O)c2ccccc2F)[C@H](CO)N3)cc1`, for which the compound was called inactive. Then `C[C@H](O)C#Cc1ccc2c(c1)O[C@H](CN(C)C)[C@H](C)CN([C@H](C)CO)S2(=O)=O`, with “inactive”. Under `CO[C@@H]1CN(C)C(=O)c2cc(NC(=O)Nc3ccc(Cl)c(Cl)c3)ccc2OC[C@H](C)NC[C@H]1C` stands “inactive”; under `N#C[C@@H]1[C@@H](c2ccccc2C2=CCCCC2)[C@@H](CO)N1S(=O)(=O)c1ccccc1`, “inactive”.

For `CO[C@@H]1CN(C)C(=O)c2cc(NC(=O)Nc3cc(Cl)cc(Cl)c3)ccc2OC[C@H](C)NC[C@@H]1C`, the compound was classed as inactive.

`CO[C@H]1CN(C)C(=O)c2cc(NC(=O)Nc3ccc(Cl)c(Cl)c3)ccc2OC[C@H](C)NC[C@H]1C`: the compound was called inactive. Under `C[C@H](CO)N1C[C@H](C)[C@@H](CN(C)Cc2ccc(-c3ccccc3)cc2)Oc2ccc(NC(=O)CCCN(C)C)cc2C1=O` stands “inactive”; under `CO[C@@H]1CN(C)C(=O)c2cc(NC(=O)Nc3cc(Cl)cc(Cl)c3)ccc2OC[C@@H](C)NC[C@@H]1C`, “inactive”.

Consider `C[C@H](CO)N1C[C@H](C)[C@H](CN(C)C)Oc2cc(C#C[C@@H](C)O)ccc2S1(=O)=O`, for which the compound was classed as inactive. Then `CCCCNC(=O)Nc1nc2ccc(CC)cc2s1`, with “inactive”; and `O=C(Nc1ccc(Cl)cc1)N1C[C@H]2[C@@H](c3ccccc31)[C@H](CO)N2CC1CCCC1`, with “inactive”; and `O=c1c2cc(N3CCOCC3)ccc2[nH]c(=S)n1Cc1ccc(Cl)cc1`, with “inactive”. Then `COc1ccc(S(=O)(=O)N2CCCCC2c2cc(C(=O)Nc3ccc4c(c3)OCO4)no2)cc1` (configuration not stated), with “inactive”. Under `C[C@@H]1CN([C@@H](C)CO)C(=O)c2cc(NC(=O)CCCN(C)C)ccc2O[C@@H]1CN(C)Cc1ccc(-c2ccccc2)cc1` stands “inactive”; under `CC1CN(C(=O)c2cc3c(=O)n4ccccc4nc3n2C)CC(C)O1` (configuration not stated), “inactive”; under `O=S(=O)(c1cccc(F)c1)N1CC[C@@H]2[C@H](CO)Nc3ccc(-c4cccc(F)c4)cc3[C@@H]21`, “inactive”.

`C[C@H]1CN([C@@H](C)CO)C(=O)c2cc(-c3ccccc3)cnc2O[C@@H]1CN(C)Cc1ccccc1`: the outcome was inactive.

Regarding `C[C@@H]1CN([C@H](C)CO)C(=O)c2cccc(NC(=O)Nc3ccc(C(F)(F)F)cc3)c2O[C@H]1CN(C)C(=O)Nc1cccc2ccccc12`, the call was inactive. Under `Cn1cc([N+](=O)[O-])c(C(=O)Nc2cc(Oc3ccccc3)cc([N+](=O)[O-])c2)n1` stands “inactive”; under `COc1cccc(-c2ccc3c(c2)[C@H]2[C@H](CCN2S(=O)(=O)c2cccc(OC)c2)[C@H](CO)N3)c1`, “inactive”; under `Cc1cccc(NC(=O)c2ccc(C3SCC(=O)N3CCc3ccccc3)cc2)c1` (configuration not stated), “inactive”. Under `C[C@@H](O)C#Cc1ccc2c(c1)O[C@@H](CN(C)C)[C@@H](C)CN([C@@H](C)CO)S2(=O)=O` stands “inactive”; under `Cc1ccc(Nc2nnc(SCc3ccccc3)s2)cc1`, “inactive”; under `C[C@@H]1CN([C@H](C)CO)C(=O)c2cc(NC(=O)C3CCCCC3)ccc2O[C@@H]1CN(C)Cc1ccc(-c2ccccc2)cc1`, “inactive”.

For the compound `O=C(CSc1nc2ncc(Cl)cc2[nH]1)c1c[nH]c2ccccc12`, the call was inactive. Under `O=C(Nc1ccccc1F)N1C[C@@H]2[C@H](c3ccccc31)[C@H](CO)N2C(=O)C1CC1` stands “inactive”; under `COC(=O)C[C@H]1CC[C@H]2[C@@H](COc3ccc(NC(=O)Cc4cccs4)cc3C(=O)N2C)O1`, “inactive”. Under `COC(=O)C[C@@H]1CC[C@@H]2[C@H](COc3ccc(NC(=O)Cc4cccs4)cc3C(=O)N2C)O1` stands “inactive”; under `O=C(Nc1cc(Sc2nc3ccccc3s2)cc([N+](=O)[O-])c1)c1ccccc1F`, “inactive”.
